Screening results (PubChem BioAssay)
A selection: hits, their analogues and other compounds. The true share with any hit is near 3.4%.
FBW7 act – human FBW7 E3 ligase activation, primary screen | AlphaScreen FBW7–phospho-cyclin E peptide binding, activator screen | 650,000 compounds, 0.13% hits | Q969H0 | AID 1259310 | normalized activity (activation), % at 26.1 µM; in the data active means normalized activity above about 1.9%;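 further: purified mutant Fbw7 with reduced substrate affinity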
GPR151 ag – human GPR151 activation; activation, % at 11.2 µM; PathHunter beta-arrestin GPR151 cells, luminescence; 650,000 compounds, 1% hits; AID 1508602; in the data active means activation above about 4.9%;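 further: 0% = median of compound wells and 100% = cells with positive control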
TEAD-YAP inh – TEAD-YAP interaction inhibition; HEK-TIYL cells, TEAD-Gal4/YAP UAS-luciferase luminescence; inhibition, % at 9.12 µM; 640,000 compounds, 1.4% hits; in the data active means inhibition above about 32%;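 further: 0% = median of test compound wells and 100% = reference inhibitor wells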
MITF primary – human MITF inhibition, primary screen. O75030. inhibition, % at 2.6 µM. AlphaScreen MITF homodimerization, bead proximity signal. 650,000 compounds, 0.91% hits; in the data active means inhibition above about 50%;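 further: 0% = vehicle wells with protein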
Target sequence (O75030 whole entry, looked up): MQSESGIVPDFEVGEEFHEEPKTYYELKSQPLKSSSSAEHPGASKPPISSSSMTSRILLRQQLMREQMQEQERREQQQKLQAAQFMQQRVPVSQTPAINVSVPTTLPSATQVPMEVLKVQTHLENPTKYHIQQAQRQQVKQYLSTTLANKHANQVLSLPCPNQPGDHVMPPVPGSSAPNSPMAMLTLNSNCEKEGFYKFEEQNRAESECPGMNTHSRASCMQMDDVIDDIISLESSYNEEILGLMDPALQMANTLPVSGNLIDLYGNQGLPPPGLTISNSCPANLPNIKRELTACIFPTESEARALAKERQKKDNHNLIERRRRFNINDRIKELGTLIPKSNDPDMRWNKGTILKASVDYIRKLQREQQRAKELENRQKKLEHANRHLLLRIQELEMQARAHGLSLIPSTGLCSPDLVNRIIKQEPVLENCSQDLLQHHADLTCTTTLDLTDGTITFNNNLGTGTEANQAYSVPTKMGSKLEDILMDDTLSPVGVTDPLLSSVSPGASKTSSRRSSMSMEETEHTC
* hit, by the source's call.

SMILES | FBW7 act | GPR151 ag | TEAD-YAP inh | MITF primary
COc1ccc(/C=N/Nc2ncnc3nc[nH]c23)cc1 | -0.1 | -2.0 | 58.1* | 10.8
COc1ccc(C(=O)COc2cccc3c(=O)n(C)ccc23)cc1 | 0.2 | 3.2 | 48.4* | -2.6
CN(C)c1ccc(/C=N\NC(=O)CN2CCN(Cc3ccccc3)CC2)cc1 | 0.2 | 0.6 | 4.6 | -4.3
COc1cc(C(=O)Nc2ccccc2C(=O)Nc2cccc(C(=O)O)c2)cc(OC)c1OC | -0.1 | 0.3 | 0.7 | 0.6
CC(=O)CC(=O)Nc1cccc(Cl)c1 | 0.0 | 0.8 | -11.3 | 9.8
Cc1cc(C)nc(N/N=C/c2ccc(F)cc2F)n1 | -0.3 | -0.5 | -31.1 | 11.1
Cc1cc(C)nc(NC(=O)c2cccnc2Cl)n1 | 0.1 | -0.4 | -6.1 | -1.5
C/C(=N\N=C1/NC(=O)C(C)S1)c1ccc(C)cc1 (stereo not drawn) | -0.5 | -0.4 | 47.2* | -0.9
COCCCNc1nccn2c(-c3cccc(O)c3)cnc12 | -0.6 | -0.8 | 50.9* | 5.3
CCOc1cc(/C=N/n2cnnc2)cc(I)c1O | 0.0 | 0.8 | -2.1 | 65.3*
COc1ccc(CCNc2cc(C)nc(Nc3ccncc3)n2)cc1 | -0.1 | 1.4 | -3.7 | -3.5
CC(C)(NC(=O)NC(C)(C)c1ccncc1)c1ccncc1 | -0.1 | -0.1 | 3.1 | 3.2
CCOC(=O)N1CCC(n2c(SCC(=O)NCc3ccc(C)cc3)nc3ccsc3c2=O)CC1 | -0.1 | 0.8 | -2.1 | 4.6
Cc1cccc2cc(CN(CCCO)Cc3nnnn3Cc3ccccc3)c(=O)[nH]c12 | 0.2 | -1.2 | 8.5 | 8.7
CCC1=Nc2cc(C(=O)NCC(OC)OC)ccc2Sc2ccccc21 | -0.2 | -0.3 | 36.3* | 5.5
CCOc1cccc2c1OC(c1ccc(OC)cc1)N1N=C(c3cccc(OC)c3)CC21 (stereo not drawn) | -0.1 | -1.7 | 46.9* | -7.1
CCOC(=O)C1=CN(C(C)C)C=C(C(=O)OCC)C1c1ccc2c(c1)OCO2 | 0.6 | 1.0 | 1.2 | -17.6
O=C(CSc1nnc2ccc(-c3ccc(F)cc3)nn12)NCc1ccccc1 | 0.0 | -0.8 | 40.6* | 9.4
O=C1OC(OC(=O)c2ccccc2)C(Nc2ccccc2)=C1Cl (stereo not drawn) | 0.0 | -1.7 | -1.0 | -2.3
CCOC(=O)c1cc2c(=O)n3ccccc3nc2n(CCOC)c1=NC(=O)C1CCCCC1 | 0.4 | -2.0 | 36.9* | -3.1
O=C(c1ccc(Cl)cc1)c1cc([N+](=O)[O-])ccc1N1CCOCC1 | 0.0 | -0.9 | 52.6* | 18.8
Cc1ccc2cccc(OC(=O)c3cc([N+](=O)[O-])ccc3Br)c2n1 | -0.1 | 0.2 | 7.8 | -0.7
CCOC(=O)c1c(-c2ccccc2)oc2ccc(NS(=O)(=O)c3ccc(OCC)cc3)cc12 | 0.2 | 0.3 | 56.9* | -22.3
CC(=O)c1oc2ccc3c(C)cc(=O)oc3c2c1-c1ccccc1 | 0.0 | 0.9 | -3.1 | 1.4
Cc1ccc(OCC(O)CN(CCO)CCO)cc1 (stereo not drawn) | 0.0 | 0.6 | -2.4 | -18.9
SMILES | FBW7 act | GPR151 ag | TEAD-YAP inh | MITF primary
O=C(O)CCCN1C(=O)CSC1=S | -0.1 | 1.8 | 57.3* | 0.1
Cc1ccc(C(=O)c2c(C)[n+](-c3ccccc3)c3scc(C)n23)cc1 | 0.0 | 2.1 | 34.4* | 11.5
O=C1N[C@@H](Cc2cnc[nH]2)C(=O)N2CCN(C(=O)NCc3ccccc3)C[C@H]12 | 0.1 | -0.3 | 11.3 | 12.5
O=C(c1cccc(-n2c(=S)[nH]c3cc(Cl)ccc3c2=O)c1)N1CCCC1 | 0.0 | -1.3 | -7.9 | 40.5
COc1ccc(-c2nsc3c(N4CCCCC4)ncnc23)cc1 | 0.1 | -0.9 | 83.1* | -12.4
Cc1cnc(Nc2ccccc2)nc1NCc1cccc(C(F)(F)F)c1 | -0.1 | 2.5 | 49.9* | 5.5
COc1cc(C(=O)NCCOc2cc(C)cc(C)c2)cc(OC)c1OC | 1.0 | -0.6 | 51.5* | 13.2
COc1ccc(CN2C(=O)N(c3ccccc3OC)S(=O)(=O)c3ccccc32)cc1F | 0.4 | 0.3 | -0.2 | 8.7
